Data published in PubChem BioAssay (Tox21).
Several values for one entry are separate records, joined by “and”; a condition that tells them apart may be missing. Identical values can stand only once. Results filed as inconclusive are left out. A call without a number means that no potency is given here. Activity calls are given as the source filed them. Unless noted, calls follow the shape of the dose curve; as a rule, active = well fitted cell-killing curve with a large enough effect in the repeat runs; inconclusive = weak or mixed curves, or effect the other way; inactive = flat fitted curve, though single readings scatter.

Target: Estrogen receptor beta (Homo sapiens) (UniProt Q92731)
Experiment: qHTS assay to identify small molecule agonists of the estrogen receptor beta (ER-beta) signaling pathway (AID 1259377; active = well fitted activation curve with a large enough effect in the signal ratio in the repeat runs, not every such curve was filed as active; the % refers to the signal ratio)
Settings: ER-beta-UAS-bla HEK293T, beta-lactamase FRET ratio, 16 h; series mostly up to 92.4 µM
In short: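 ER-beta-UAS-bla HEK293T cells in medium with 2% charcoal-stripped FBS were exposed to compounds for 16 h at 37C. Beta-lactamase reporter activity was read as fluorescence after 2 h with LiveBLAzer B/G FRET substrate at room temperature.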

Sequence of Estrogen receptor beta (Homo sapiens) (Q92731 whole entry, looked up): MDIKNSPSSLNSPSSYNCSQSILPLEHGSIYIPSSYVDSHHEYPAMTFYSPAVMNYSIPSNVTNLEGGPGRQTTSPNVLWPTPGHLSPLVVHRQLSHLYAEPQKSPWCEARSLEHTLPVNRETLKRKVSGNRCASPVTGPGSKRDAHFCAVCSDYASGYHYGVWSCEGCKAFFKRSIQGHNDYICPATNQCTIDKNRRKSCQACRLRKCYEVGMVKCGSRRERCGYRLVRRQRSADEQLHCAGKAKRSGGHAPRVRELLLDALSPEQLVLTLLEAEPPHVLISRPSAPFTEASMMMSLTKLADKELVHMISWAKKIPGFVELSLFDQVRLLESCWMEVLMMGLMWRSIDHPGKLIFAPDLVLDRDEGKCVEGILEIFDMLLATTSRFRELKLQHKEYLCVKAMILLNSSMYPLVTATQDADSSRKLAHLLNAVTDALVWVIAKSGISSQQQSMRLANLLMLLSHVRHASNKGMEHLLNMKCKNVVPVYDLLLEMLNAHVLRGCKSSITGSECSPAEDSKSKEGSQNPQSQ

Compound	Potency	activation
CCCCNc1c(C(=O)OCC)c(C)nc2c1cnn2CC	inactive	–
CC1=CCC(=O)O1	inactive	–
Cc1ccc2ccc3cccc4ccc1c2c34	inactive	–
CCN(CC)CCSC(=O)C(c1ccccc1)c1ccccc1	inactive	–
CC(=O)c1ccccc1N	inactive	–
C=CC(=C)CC/C=C(\C)CCC=C(C)C	–	1.85% [at 19 µM] (inactive)
CCCCCCCC(C)=O	inactive	–
CCc1cccc(CC)c1N(COC)C(=O)CS(=O)(=O)O	inactive	–
C/C=C/C(=O)C1=C(C)CCCC1(C)C	inactive	–
CC(C)=C1CC[C@@H](C)CC1=O	inactive	–
CN(Cc1cc(Br)cc(Br)c1N)C1CCCCC1	inactive	–
Cc1cc(=O)[nH]c(=O)[nH]1	inactive	–
Cn1cnc2ncnc(N)c21	inactive	–
CC(C)=CC1CC(C)CCO1 (configuration not stated)	inactive	–
CCCCCCCCCCCCCOP(=O)(O)O	inactive	–

Target: Estrogen receptor beta (Homo sapiens) (UniProt Q92731)
Experiment: qHTS assay to identify small molecule antagonists of the estrogen receptor beta (ER-beta) signaling pathway (AID 1259378; active = well fitted inhibition curve with a large enough effect in the signal ratio in the repeat runs, not every such curve was filed as active; the % refers to the signal ratio; also: potency is read from the fitted curve at half-maximal effect)
Settings: ER-beta-UAS-bla HEK293T, beta-lactamase FRET ratio, 16 h; series mostly up to 92.4 µM
In short: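 ER-beta-UAS-bla HEK293T cells in 2% charcoal-stripped FBS medium treated with compound plus 1nM final 17-beta-estradiol for 16 hr at 37C. Beta-lactamase reporter read by FRET substrate fluorescence after 2 hours at room temperature.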

Compound	Potency	activity, negative = inhibition
Cc1ccc2ccc3cccc4ccc1c2c34	inactive	–
O=S(O)O	–	1.38% [at 19 µM] (inactive)
CCN(CC)CCSC(=O)C(c1ccccc1)c1ccccc1	inactive	–
CC(=O)c1ccccc1N	inactive	–
C=CC(=C)CC/C=C(\C)CCC=C(C)C	–	-20.6% [at 19 µM] (inactive)
c1ccc(Nc2cccc3ccccc23)cc1	31 µM (active) and 54.5 µM (active)	–
CCCCCCCC(C)=O	inactive	–
CCc1cccc(CC)c1N(COC)C(=O)CS(=O)(=O)O	inactive	–
CC(C)=C1CC[C@@H](C)CC1=O	inactive	–
CN(Cc1cc(Br)cc(Br)c1N)C1CCCCC1	inactive	–
Cc1cc(=O)[nH]c(=O)[nH]1	inactive	–
CCCCCCCC/C=C\CCCCCCCC(=O)OCCOC(=O)CCCCCCC/C=C\CCCCCCCC	inactive	–
Cn1cnc2ncnc(N)c21	inactive	–
O=C1OC(=O)c2ccc3c4c(ccc1c24)C(=O)OC3=O	inactive	–

System: not listed separately
Experiment: qHTS assay to identify small molecule agonists of the androgen receptor (AR) signaling pathway in the presence of an antagonist - cell viability counter screen (AID 1259379); also: nearly all actives have a fitted effect of over 25% in size; also: potency is read from the fitted curve at half-maximal effect;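 as to activity change, negative = cytotoxicity: MDA-kb2 human breast cancer cells carrying an MMTV luciferase reporter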
Settings: MDA-kb2 viability, CellTiter-Fluor, 16 h; series mostly up to 92.4 µM
In short: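 Cytotoxicity counter-screen run in the same wells as the nilutamide-challenged (3.0 µM final) AR agonist assay in MDA-kb2 cells. Compounds tested at 15 concentrations for 16 h, 37 °C without CO2; CellTiter-Fluor fluorescence read.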

Compound	Potency	activity change, negative = cytotoxicity
COc1cccc(O)c1	inactive	–
CCCCNc1c(C(=O)OCC)c(C)nc2c1cnn2CC	inactive	–
O=S(=O)(O)CCCN1CCOCC1	inactive	–
CCCCCCCCCCCCCc1ccccc1	inactive	–
CC1=CCC(=O)O1	inactive	–
CCC(=O)CC(C)CC (configuration not stated)	–	0.759% [at 0.35 µM] (inactive)
Cc1ccc2ccc3cccc4ccc1c2c34	inactive	–
O=S(O)O	–	1.09% [at 19 µM] (inactive)
O=C=NCc1cccc(CN=C=O)c1	–	-5.15% [at 19 µM] (inactive)
CCN(CC)CCSC(=O)C(c1ccccc1)c1ccccc1	inactive	–
CC(=O)c1ccccc1N	inactive	–
C=CC(=C)CC/C=C(\C)CCC=C(C)C	–	1.35% [at 19 µM] (inactive)
c1ccc(Nc2cccc3ccccc23)cc1	inactive	–
OCCC(O)CO (configuration not stated)	inactive	–
Cc1cc(C)c(C=O)c(C)c1	inactive	–
CNC(=S)NN	inactive	–
CCCCCCCC(C)=O	inactive	–
C/C=C/C(=O)Oc1c(CCCCCC(C)C)cc([N+](=O)[O-])cc1[N+](=O)[O-]	15.4 µM (active)	–

Compound	Potency	activity change, negative = cytotoxicity
CCc1cccc(CC)c1N(COC)C(=O)CS(=O)(=O)O	inactive	–
C/C=C/C(=O)C1=C(C)CCCC1(C)C	inactive	–
CCN(CC)c1cccc(C)c1	inactive	–
CC(C)=C1CC[C@@H](C)CC1=O	inactive	–
CN(Cc1cc(Br)cc(Br)c1N)C1CCCCC1	inactive	–
C(=C/c1ccccc1)/c1ccccc1	inactive	–
CC=O	1.28 µM (active)	–
CCCCCCCCCCCCCC[n+]1ccccc1	3.06 µM (active)	–
Cc1cc(=O)[nH]c(=O)[nH]1	inactive	–
CCCCCCCC/C=C\CCCCCCCC(=O)OCCOC(=O)CCCCCCC/C=C\CCCCCCCC	inactive	–
CSc1ccc2c(c1)N(CCC1CCCCN1C)c1ccccc1S2 (configuration not stated)	54.3 µM (active) and 29.8 µM (active)	–
Cn1cnc2ncnc(N)c21	inactive	–
COc1ccc(C#N)cc1	inactive	–
CCc1cccc(C)c1	inactive	–
CC(C)=CC1CC(C)CCO1 (configuration not stated)	inactive	–
CCCCCCCCCCCCCOP(=O)(O)O	inactive	–
O=C1OC(=O)c2ccc3c4c(ccc1c24)C(=O)OC3=O	inactive	–

System: not listed separately
Experiment: qHTS assay to identify small molecule agonists of the estrogen receptor beta (ER-beta) signaling pathway - cell viability counter screen (AID 1259380); also: nearly all actives have a fitted effect of over 30% in size; also: potency is read from the fitted curve at half-maximal effect
Settings: ER-beta-bla HEK293T viability, CellTiter-Glo luminescence, 16 h; series mostly up to 92.4 µM
In short: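 Cell viability counter screen: CellTiter-Glo luminescence (30 min, room temperature) measured in the same wells as the beta-lactamase readout, after 16 hr compound exposure at 37C of ER-beta-bla HEK293T cells in 2% charcoal-stripped FBS medium.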

Compound	Potency	activity change, negative = cytotoxicity
COc1cccc(O)c1	inactive	–
CCCCNc1c(C(=O)OCC)c(C)nc2c1cnn2CC	inactive	–
O=S(=O)(O)CCCN1CCOCC1	inactive	–
CCCCCCCCCCCCCc1ccccc1	inactive	–
CC1=CCC(=O)O1	inactive	–
CCC(=O)CC(C)CC (configuration not stated)	–	3.56% [at 0.349 µM] (inactive)
Cc1ccc2ccc3cccc4ccc1c2c34	24.3 µM (active)	–
O=S(O)O	–	-0.0055% [at 19 µM] (inactive)
O=C=NCc1cccc(CN=C=O)c1	–	2.31% [at 19 µM] (inactive)
CCN(CC)CCSC(=O)C(c1ccccc1)c1ccccc1	29.8 µM (active)	–
CC(=O)c1ccccc1N	inactive	–
C=CC(=C)CC/C=C(\C)CCC=C(C)C	–	-10.3% [at 19 µM] (inactive)
c1ccc(Nc2cccc3ccccc23)cc1	54.5 µM (active)	–
OCCC(O)CO (configuration not stated)	inactive	–
Cc1cc(C)c(C=O)c(C)c1	inactive	–
CNC(=S)NN	17.2 µM (active)	–
CCCCCCCC(C)=O	inactive	–

Compound	Potency	activity change, negative = cytotoxicity
C/C=C/C(=O)Oc1c(CCCCCC(C)C)cc([N+](=O)[O-])cc1[N+](=O)[O-]	30.6 µM (active)	–
CCc1cccc(CC)c1N(COC)C(=O)CS(=O)(=O)O	inactive	–
C/C=C/C(=O)C1=C(C)CCCC1(C)C	inactive	–
CCN(CC)c1cccc(C)c1	inactive	–
CC(C)=C1CC[C@@H](C)CC1=O	inactive	–
C(=C/c1ccccc1)/c1ccccc1	inactive	–
CCCCCCCC/C=C\CCCCCCCC(=O)N(C)CC(=O)O	54.5 µM (active)	–
CC=O	57 µM (active)	–
CCCCCCCCCCCCCC[n+]1ccccc1	30.6 µM (active)	–
Cc1cc(=O)[nH]c(=O)[nH]1	inactive	–
CCCCCCCC/C=C\CCCCCCCC(=O)OCCOC(=O)CCCCCCC/C=C\CCCCCCCC	inactive	–
CSc1ccc2c(c1)N(CCC1CCCCN1C)c1ccccc1S2 (configuration not stated)	19.3 µM (active) and 18.8 µM (active)	–
Cn1cnc2ncnc(N)c21	inactive	–
CCc1cccc(C)c1	inactive	–
CC(C)=CC1CC(C)CCO1 (configuration not stated)	inactive	–
O=C1OC(=O)c2ccc3c4c(ccc1c24)C(=O)OC3=O	inactive	–
